Source: PubChem
Compounds with a hit are over-represented: about 21% of the library has one in this group of screens.
Pf growth 96h: P. falciparum growth inhibition at 96 hours; P. falciparum luciferase reporter growth, 96 h; Potency, µM (highest dose often 28.7 µM), hits mostly inhibitors; hit rate 6.9% among 320,000; AID 504834
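Infected RBCs, 2% Hct / 0.05% parasitemia final; luciferase-reporter P. falciparum; cpd 96 h, 37 C, 5% CO2; luciferase detection reagent; luminescence.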
Cycloheximide cs: counter-screen hit for Shiga toxin inhibitors, cycloheximide; hit rate 12% among 300,000; cell reporter, cycloheximide protein synthesis inhibition counterscreen; max response, %; AID 2314; in the data active = max response mostly above about 13%, no sharp cut-off; inactive = mostly below about 14%; also: read at 38.3 µM for the half of the compounds with a filed dose
Shiga toxin inh: Shiga toxin inhibition; Vero cells, Shiga toxin protein synthesis inhibition reporter; inhibition, % at 38.7 µM; hit rate 9.2% among 290,000; AID 2315; in the data active = inhibition mostly above about 28%, no sharp cut-off; inactive = mostly below about 43%
HCMV inh: human cytomegalovirus inhibition; HFF cells, HCMV-luciferase reporter, 72 h; active compounds read low; activity change, negative = inhibition, % at 57.5 µM; hit rate 4.5% among 410,000; AID 1259415; in the data active = activity change below about -60%; inconclusive = no clear call, values can overlap the other calls; inactive = above about -39%
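Luciferase read-out from HCMV-luciferase-infected HFFs (MOI 1 PFU/cell) 72 h post infection at 37C; compounds added after 16 h cell attachment; activity normalized between buffer-only basal and Salinomycin (10uM) inhibitor controls.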
HCV inh: HCV inhibition; hit rate 3.4% among 340,000; Huh7.5.1 HCVcc-Cre infection, luciferase reporter, 44 h; AID 651820; Potency, µM (highest dose often 41.8 µM), hits mostly inhibitors
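After 44 h co-culture of compound, cells and HCVcc-Cre (~0.5 moi), substrate is added for 15 min at room temperature and luciferase measured over 15 sec. Cells were seeded at 1,000/well and pre-cultured 4 h.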
Pf growth 48h: P. falciparum growth inhibition at 48 hours (one generation) | P. falciparum luciferase growth in erythrocytes, 48 h | Potency, µM (highest dose often 28.7 µM), most hits filed as inhibitors | hit rate 5.9% among 310,000 | AID 504832
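Cell-based growth assay: transgenic P. falciparum expressing firefly luciferase, cultured in red cells within RPMI 1640 containing 0.5% w/v Albumax, 24 mM bicarbonate and gentamycin. A drop in luciferase activity indicates inhibition.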
A number is an active result; n = inactive; u = inconclusive; x = no result given; ! = not active in a repeat; [ ] = remark or other dose. Unless noted, calls follow the shape of the dose curve; as a rule, active = well fitted inhibition curve with a large enough effect; inconclusive = small, poorly fitted or top-dose-only effect, or another doubt; inactive = no such curve, though single readings can be large or run the other way.

SMILES	Pf growth 96h	Cycloheximide cs	Shiga toxin inh	HCMV inh	HCV inh	Pf growth 48h
Cc1ccc(-c2[nH]ncc2/C=N/n2c(C)nc3ccccc3c2=O)cc1	n	n	n	n	n	n
CCCn1nc2cc(C(=O)NCCc3cccs3)ccc2c1OCC	n	29	73	n	u	n
CN(CC(=O)NCc1ccccc1)S(=O)(=O)c1ccc2c(c1)CCC(=O)N2	n	n	n	n	n	n
COc1ccc(-c2cc(C(=O)Nc3c(C)n(C)n(-c4ccccc4)c3=O)c3ccccc3n2)c(OC)c1	15µM	n	n	n	n	12µM
COc1ccc(CCNC(=O)c2cccs2)cc1	u	31.7	47.7	n	n	u
Clc1ccc(SCc2csc(N3CCOCC3)n2)cc1	n	33.2	54.5	n	u	n
C=CCN=C(NC#N)SC	n	n	n	n	n	0.23µM
CC(=O)c1cccc(NC(=O)c2ccc3nc(C(C)C)oc3c2)c1	x	x	x	n	x	x
CC(C)C(CCNC(=O)CC(Cc1ccccc1)c1ccco1)c1ccco1 (stereo not drawn)	13µM	22	n	n	n	u
CC(C)C[C@H](N)c1nnc(S(=O)(=O)Cc2cccc(F)c2)o1	x	31.9	n	n	u	n
Cc1cc(N)n2ncc(-c3ccc(F)cc3)c2n1	n	50	68	n	10µM	x
CCCCCCn1c(C(C)NC(=O)c2ccco2)nc2ccccc21 (stereo not drawn)	u	12	n	n	n	u
O=C(/C=C/c1ccc(Cl)cc1)NCCc1ccccc1	n	n	n	n	n	n
CC(=O)N(Cc1cc2c(C)cc(C)cc2[nH]c1=O)C1CCCCC1	x	n	n	n	n	u
CC(C)CN(C(=O)COC(=O)CCC(=O)c1ccc(Cl)cc1)c1c(N)n(Cc2ccccc2)c(=O)[nH]c1=O	n	x	x	n	u	u
O=C(CCCOc1ccccc1)N1CCN(C(=O)c2ccco2)CC1	x	21	88	n	n	n
CCNC(=O)CCSc1nnc(-c2ccco2)o1	n	n	n	n	n	n
Cc1nn2c(-c3ccco3)nnc2c2ccccc12	n[5.75 µM]	n	n	n	u	n
CC(=O)Nc1nc2ccccc2n1Cc1ccccc1Cl	u	n	n	-96	n	3.3µM
O=C(Nc1ccccc1)C1=C[C@H](C2CC2)C[C@H](OCCCCO)O1	n	28.0	104.3	n	n	n
CC(CNC(=O)CCc1nnc(CCC2CCCCC2)o1)c1ccccc1 (stereo not drawn)	n	20.8	n	n	n	n
O=C(CNS(=O)(=O)c1ccccc1)Nc1cccc([N+](=O)[O-])c1	u	n	n	n	n	n
CCOC(=O)C1=C(C)c2ccccc2N(C(=O)OC)C1(C)C(=O)OCC (stereo not drawn)	x	n	n	n	n	x
COc1ccc(OC)c(NC(=O)COC(=O)CCc2nc3ccccc3c(=O)[nH]2)c1	x	x	x	n	n	x
C[C@H]1CN([C@@H](C)CO)C(=O)CCCn2nncc2CO[C@H]1CN(C)S(=O)(=O)c1ccc(-n2cccn2)cc1	x	x	x	n	x	x
SMILES	Pf growth 96h	Cycloheximide cs	Shiga toxin inh	HCMV inh	HCV inh	Pf growth 48h
CC(C)(C#CC(=O)O)OOC(c1ccccc1)(c1ccccc1)c1ccccc1	8.28µM	n	n	n	n	11.7µM
Cn1c(CNC(=O)CCNC(=O)c2cccc(Br)c2)cc(=O)n(C)c1=O	n	n	n	n	n	n
Cc1ccc(/C=C2\SC(=S)N(CCCC(=O)Nc3nccs3)C2=O)cc1	u	n	n	u	n	n
C=CCn1c(NC(=O)c2ccc(C)cc2)nc2ccccc21	n	16	n	n	n	u
O=Cc1cn[nH]c1-c1ccccc1	n	n	n	n	n	n
CCN(CC)CCNC(=O)c1cc2c(-c3cccc(OC)c3)nn(C)c2s1	u	n	n	-78!	13µM	1.5µM
COc1ccc(S(=O)(=O)N2CCCCC2)cc1NC(=O)c1cnc(C)cn1	n	x	x	n	n	n
COc1cccc(C2=NOC(C(=O)NCc3cccs3)C2)c1 (stereo not drawn)	n	25.6	53.7	n	n	n
CN1CCN(S(=O)(=O)c2cccc(C(=O)Nc3sc4c(c3-c3nc5ccccc5[nH]3)CCCC4)c2)CC1	3.29µM	n	n	n	3.55µM	2.94µM
Nc1ccc2nc3c(=O)n(C4CCCCC4)c(=O)[nH]c3nc2c1	n	39.9	77.9	n	n	n
Cn1c(-c2cc3ccc(OC(=O)C(C)(C)C)cc3oc2=O)nc2ccccc21	n	n	n	n	n	n
Cc1ccc(C)c(NC(=S)N/N=C2\CCc3ccccc32)c1	5.2µM	n	n	n	10µM	n
CSc1ncc2c(n1)-c1ccccc1N(Cc1ccccc1)S2(=O)=O	x	x	x	n	x	x
COC(=O)c1cc(S(=O)(=O)NCc2ccccc2Cl)c[nH]1	2.62µM	n	n	x	n	n
CCOC(=O)C1=C(C)N(c2ccccc2)C(=O)C1CC(=O)O (stereo not drawn)	12µM	n	n	n	n	n
CC1(C)C([N+](=O)[O-])C(c2ccc(Cl)cc2)NC(c2ccc(Cl)cc2)C1[N+](=O)[O-] (stereo not drawn)	u	n	n	n	n	u
O=[N+]([O-])c1ccc(-c2nc(NCc3cccnc3)c3ccccc3n2)cc1	14.7µM	23.4	53.2	n	n	n
COc1ccc(C)cc1NC(=O)Cn1nc(N2CCN(c3ccccc3OC)CC2)ccc1=O	x	x	x	n	x	x
O=C1NC(=O)N(c2ccccc2)C(=O)/C1=C/c1ccoc1	n	n	n	n	n	n
CC(C)COc1ccc(-c2cc(C(=O)NN)[nH]n2)cc1	u	27	n	n	n	n
Cc1ccc(NC(=O)CCCN2C(=O)c3cccc4cccc(c34)C2=O)cc1	n	n	n	-73	u	n
Cc1cc(C)cc(N2C(=O)N(Cc3cc(=O)n4ccccc4n3)c3ccccc3S2(=O)=O)c1	x	x	x	n	x	x
COc1ccccc1C(=O)Oc1ccccc1C(=O)Nc1ccccc1	u	23	52	n	n	n
COc1cc2cc(CCCOC(=O)c3ccc(F)cc3)oc(=O)c2cc1OC	u	x	x	n	n	n
CCOc1ccc(NC(=O)CSc2n[nH]c(N)n2)c([N+](=O)[O-])c1	n	n	n	n	n	n
COc1ccc(CCNC(=O)CSc2cc(=O)[nH]c(N)n2)cc1OC	12µM	n	n	n	n	n
COc1ccc(OC)c(NC(=O)C2CCN(c3cc(-c4ccccc4)nc4ncnn34)CC2)c1	n[5.75 µM]	n	n	u	14µM	x
C/C(=N\NC(=O)c1ccccc1F)c1cccc(NC(=O)c2ccc(C)cc2)c1	5.22µM	33.7	58.3	n	u	n
CN(CP(=O)(O)C(O)c1ccccc1)S(C)(=O)=O (stereo not drawn)	n	n	n	-88	n	x
CCN(C(=O)CSc1nnc(-c2cccs2)o1)C1CCS(=O)(=O)C1 (stereo not drawn)	n	n	n	n	n	n
